The conditions of assay [1]: Ebola virus entry assay, green fluorescence channel.
The conditions of assay [2]: Ebola virus entry assay, blue channel fluorescence.
For assay [3] the following is noted: Ebola virus entry assay, ratio channel.
The conditions of assay [4]: Ebola virus entry assay, reporter ratio channel; Channel type: primary.

Values without a mark were called inactive. For part of these data: Measured potencies and affinities stand elsewhere. Active and inactive are the calls of the source. No rule for the calls is given here.
For efficacy in this document: 0% is about no effect.

In general, AC50 refers to the concentration at which the activity in the assay is half-maximal. In the case of `CCCCOc1ccc(OCCCN2CCOCC2)cc1`, in assay [1], the efficacy is 94.1%. In addition, the AC50 is 25.1 µM (active) in assay [2], 22.4 µM (active) in assay [3] and 22.4 µM (active) in assay [4].
As to `CCOC(=O)N1CCC(Nc2ccc(Cl)cc2N)CC1`, in assay [1], the efficacy was 119%. Further, the AC50 in assay [2] and in assay [4] was 39.8 µM (active) in each case. In addition, the result in assay [3] was inactive.
`C1CCC(C(CC2CCCCN2)C2CCCCC2)CC1` (stereo not given): the efficacy in assay [1] was -230%. For the same molecule, the AC50 was 1.78 µM (active) in assay [2], 0.891 µM (active) in assay [3] and 0.891 µM (active) in assay [4].
As to `CCO[C@@H]1O[C@H](C(COCc2ccccc2)OCc2ccccc2)[C@H](OCc2ccccc2)[C@H]1O` (stereo not given in full), the efficacy in assay [1] was 70%. In addition, the figures for the AC50 in assay [2], in assay [3] and in assay [4] were 31.6 µM (active), 15.8 µM (active) and 15.8 µM (active), respectively.
Take `N#C/C(=C1/SC[C@@H](c2ccc(Cl)cc2Cl)S1)n1ccnc1`: the efficacy in assay [1] is 68.3%. Also, the AC50 in assay [2] and in assay [4] was 39.8 µM (active) throughout. For the same molecule, the outcome in assay [3] was inactive.
In the case of `OCc1cc(C(O)CNCCCCCCOCCCCc2ccccc2)ccc1O` (stereo not given), in assay [1], the efficacy is 98.5%. Besides, the AC50 was 7.94 µM (active) in assay [2], 7.08 µM (active) in assay [3] and 7.08 µM (active) in assay [4].
Take `CO[C@@H]1[C@@H](OC)[C@H](C)[C@@](O)(CC(=O)O)O[C@H]1[C@H](C)[C@H]1O[C@@]2(CC[C@@](C)([C@H]3CC[C@@](C)([C@@H]4O[C@@H]([C@H]5O[C@](C)(O)[C@H](C)C[C@@H]5C)C[C@@H]4OC4C[C@H](OC)[C@@H](OC)[C@H](C)O4)O3)O2)C[C@H](O)[C@H]1C` (stereo not given in full): the efficacy in assay [1] is -69.9%. The AC50 is 1.58 µM (active) in assay [2], 1 µM (active) in assay [3] and 1 µM (active) in assay [4].
As for `COc1cc(N)c(Cl)cc1C(=O)NC1CCN(CCCOc2ccc(F)cc2)CC1OC` (stereo not given), the efficacy in assay [1] is 45%. In addition, the AC50 in assay [2] is 25.1 µM (active); in assay [3], 15.8 µM (active); in assay [4], 15.8 µM (active).
As for `Cc1c(C)n(Cc2ccccc2)c2ccc(C(=O)OCCN(C)C)cc12`, in assay [1], the efficacy is 60.6%. Also, the AC50 in assay [2], in assay [3] and in assay [4] was 3.16 µM (active) throughout.
On to `CC(Oc1c(Cl)cccc1Cl)C1=NCCN1` (stereo not given), for which the efficacy in assay [1] is 76.8%. Moreover, the AC50 in assay [2] and in assay [4] was 39.8 µM (active) throughout. Also, the outcome in assay [3] was inactive.
`COc1ccc(/C=C/C(=O)c2ccc(OC)cc2OC)cc1`: the efficacy in assay [1] was 38.6%. The AC50 in assay [2] and in assay [4] was 39.8 µM (active) in each case. Besides, the outcome in assay [3] was inactive.
Turning to `CN1CCC(=C2c3ccccc3CCc3cccnc32)CC1`, the efficacy in assay [1] was 39.6%. Also, the AC50 in assay [2] was 22.4 µM (active); in assay [3] it was 31.6 µM (active); in assay [4], 31.6 µM (active).
`OC(C#CCN1CCCC1)(c1ccccc1)c1ccccc1`: the efficacy in assay [1] was 80.1%. Besides, the AC50 in assay [2] is 39.8 µM (active); in assay [4], 35.5 µM (active). In assay [3], the result was inactive.
Turning to `COc1cccc(N(C)C(=S)Oc2ccc3c(c2)CCCC3)n1`, the efficacy in assay [1] was 84.1%. The values for the AC50 in assay [2], in assay [3] and in assay [4] were 17.8 µM (active), 28.2 µM (active) and 28.2 µM (active), respectively.
Turning to `CN1CCC(Nc2ncc3ncnc(Nc4ccc(F)c(Cl)c4)c3n2)CC1`, the efficacy in assay [1] is 97.2%. Further, the molecule was called inactive in assay [2], in assay [3] and in assay [4].
